Experiment [1] concerns the target Nuclear receptor coactivator 3 (Homo sapiens) (UniProt Q9Y6Q9). Kind of experiment: NCOA3 GAL4-fusion reporter inhibition – cell-based, luminescence, quadruplicate, confirmation (AID 588792;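 active = mean inhibition over 43.08%, the solvent-only control mean plus 3 SD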;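 also: 0% = DMSO treated cells and 100% = gossypol at 36 µM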). To be noted: HEK293 GAL4-SRC3 luciferase reporter, at 3.6 µM, active compounds read high. On the technique in general: A reporter such as luciferase makes a cellular process visible.

Experiment [2] deals with transactivating tegument protein VP16 (Human herpesvirus 1), Gal4-VP16 luciferase reporter. Description: repression of VP16-driven luciferase reporter – cell-based, luminescence, high throughput, counter-screen for SRC3 inhibitor project (AID 588794). To be noted: mammalian cells, at 3.6 µM, active compounds read high.

A number with no mark means an inactive call. Active and inactive are the calls of the source. Rule as the data show it, unless noted: active = inhibition above about 30%; inactive = the rest.

Consider 35 molecules from PubChem BioAssay.

For orientation: inhibition means the relative decrease from the control value, in per cent.

Nuclear receptor coactivator 3 (Homo sapiens), sequence (Q9Y6Q9 whole entry, looked up, the tested form may be a part): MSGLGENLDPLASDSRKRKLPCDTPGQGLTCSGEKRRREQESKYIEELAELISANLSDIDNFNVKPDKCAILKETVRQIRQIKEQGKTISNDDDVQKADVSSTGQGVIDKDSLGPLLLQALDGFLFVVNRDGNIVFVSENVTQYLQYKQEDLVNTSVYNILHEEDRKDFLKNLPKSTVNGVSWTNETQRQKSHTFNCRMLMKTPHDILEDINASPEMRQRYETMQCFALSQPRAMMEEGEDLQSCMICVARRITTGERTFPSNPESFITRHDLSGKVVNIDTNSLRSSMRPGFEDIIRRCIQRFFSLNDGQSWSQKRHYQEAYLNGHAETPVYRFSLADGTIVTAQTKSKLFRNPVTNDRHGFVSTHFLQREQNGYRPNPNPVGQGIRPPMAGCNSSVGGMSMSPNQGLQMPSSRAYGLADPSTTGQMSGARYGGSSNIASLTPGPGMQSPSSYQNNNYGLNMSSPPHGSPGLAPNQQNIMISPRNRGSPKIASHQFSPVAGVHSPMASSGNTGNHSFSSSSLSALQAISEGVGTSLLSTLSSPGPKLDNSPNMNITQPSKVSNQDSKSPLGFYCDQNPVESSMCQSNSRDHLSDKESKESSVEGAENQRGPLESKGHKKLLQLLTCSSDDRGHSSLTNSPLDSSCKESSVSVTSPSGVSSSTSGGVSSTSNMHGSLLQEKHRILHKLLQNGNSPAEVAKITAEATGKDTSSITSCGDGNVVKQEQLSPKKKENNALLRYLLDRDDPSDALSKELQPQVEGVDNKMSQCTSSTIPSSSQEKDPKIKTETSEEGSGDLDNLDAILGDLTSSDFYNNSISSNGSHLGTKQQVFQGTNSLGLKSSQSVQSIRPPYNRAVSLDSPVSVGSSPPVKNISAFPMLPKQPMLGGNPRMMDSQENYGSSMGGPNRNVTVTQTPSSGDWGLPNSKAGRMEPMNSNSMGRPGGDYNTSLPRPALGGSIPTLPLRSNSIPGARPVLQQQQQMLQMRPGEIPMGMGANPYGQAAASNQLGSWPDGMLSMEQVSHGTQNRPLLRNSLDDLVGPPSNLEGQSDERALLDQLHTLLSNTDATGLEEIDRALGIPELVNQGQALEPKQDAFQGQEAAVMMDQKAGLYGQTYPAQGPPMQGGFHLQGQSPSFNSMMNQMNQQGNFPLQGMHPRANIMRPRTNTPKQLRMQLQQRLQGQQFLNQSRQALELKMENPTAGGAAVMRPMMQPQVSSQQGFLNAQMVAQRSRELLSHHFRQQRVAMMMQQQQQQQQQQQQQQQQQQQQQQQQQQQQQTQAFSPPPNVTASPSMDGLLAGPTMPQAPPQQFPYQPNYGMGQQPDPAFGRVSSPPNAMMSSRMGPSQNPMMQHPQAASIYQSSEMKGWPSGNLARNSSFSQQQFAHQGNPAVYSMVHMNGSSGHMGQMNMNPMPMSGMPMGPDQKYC

Consider `CCCc1[nH]nc2c1C(c1ccc(Br)s1)C(C#N)=C(N)O2` (stereo not given), for which the inhibition in experiment [1] is 8.21%; in experiment [2], 25.7%.
For `CC1(C)CC(=O)C=C(C#CC2(O)CCCCC2)C1`, the figures for the inhibition in experiment [1] and in experiment [2] were 19% and 1.31%, respectively.
Regarding `O=C(Oc1ccc(F)cc1C(=O)/C=C/c1cccs1)c1cccc([N+](=O)[O-])c1`, the inhibition in experiment [1] was -13.7%; in experiment [2], -23.3%.
The corresponding values for `O=C(NC(=S)NNC(=O)c1cc2ccccc2cc1O)c1ccco1` are 26.9% and 61.6% (active).
For `O=C(O)c1cc(NS(=O)(=O)c2ccc(N3CCOCC3)c([N+](=O)[O-])c2)cc(C(=O)O)c1` the same measures were 1.8% and -5.01%.
The corresponding values for `COc1ccc(-c2nc3c(c(SCC(=O)N4CCOCC4)n2)Cc2c(CO)cnc(C)c2O3)cc1` are 5.29% and -10.4%.
Take `N#CCc1ccc(NC(=O)c2ccc(S(=O)(=O)N3CCOCC3)cc2)cc1`: the inhibition was -11.6% in experiment [1] and -6.42% in experiment [2].
For `CSc1cccc(N/C(=N/S(=O)(=O)c2ccccc2)NN)c1` the same measures were 5.54% and 0.02%.
For `CCCCc1nc2ccccc2c(N)c1CCC` (tested in a mixture with another compound) the same measures were 8.62% and 9.99%.
The corresponding values for `COc1ccc(CCN2C(=O)c3cccc4c(C(=O)N5CCCCC5)ccc(c34)C2=O)cc1OC` are -2.54% and 3.93%.
Turning to `CC1=C(NCCc2ccccc2)CCC1=O`, the inhibition in experiment [1] is 0.47%; in experiment [2], -7.31%.
For `COc1cccc(C(=O)Oc2c(Br)cc(Br)cc2/C=N/NC(=O)c2cc(C)[nH]n2)c1` the same measures were 18.3% and 18.3%.
`CC#CC[N+](C)(C)CCCCCCCCCC`: the inhibition in experiment [1] was 4.4%; in experiment [2], 16.9%.
As for `COc1ccc(C)cc1NC(=O)CN1C(=O)CSc2ccc(S(=O)(=O)N3CCCC3)cc21`, the inhibition was 4.25% in experiment [1] and 3.04% in experiment [2].
Take `O=C(NNc1ccccc1)c1ccc(Cl)c(Cl)c1`: the results for the inhibition in experiment [1] and in experiment [2] were 19.8% and 58.7% (active), respectively.
The corresponding values for `CC(=O)/C=C/c1ccc2ccccc2n1` are -15.9% and 18.8%.
In the case of `O=C(CNc1cccc([N+](=O)[O-])c1)N/N=C/c1ccc([N+](=O)[O-])o1`, the inhibition in experiment [1] is 32.3%; in experiment [2], 14.3%.
The corresponding values for `C/C(=N\NC(=O)COc1ccccc1-c1ccccc1)c1ccc(O)cc1O` are 8.45% and 10.5%.
For `Cc1ccc(-c2c[n+](Cc3cccc(Cl)c3)c3n2CCC3)cc1` the same measures were -6.57% and 18.4%.
For the molecule `COc1ccc(-c2cc(C(=O)N(C)Cc3ccc(OC)c(OC)c3OC)c3ccccc3n2)cc1OC`, the results for the inhibition in experiment [1] and in experiment [2] were 8.88% and 6.51%, respectively.
For `CC1=C(C(=O)N(C)C)CC(CC(=O)NCCCCc2ccccc2)C(=O)N1Cc1ccc(C(C)(C)C)cc1` (stereo not given) the same measures were -10.1% and -1.43%.
`NCCCn1c(C(=O)c2cc(Cl)c(N)c(Cl)c2)c2ccc([N+](=O)[O-])cc2[n+]1[O-]`: the results for the inhibition in experiment [1] and in experiment [2] were 26.8% and 9.54%, respectively.
The corresponding values for `COc1ccc(/C(C)=N/NC(=O)c2cccc(S(=O)(=O)N3CCCC3)c2)c(O)c1` are 67.9% (active) and 63.5% (active).
For `COc1ccccc1N1CCN(C(=O)CSc2nnc3n2C(C)(C)Cc2ccccc2-3)CC1` the same measures were -10.1% and 27.2%.
The corresponding values for `CO[C@@]12[C@@H]3N[C@@H]3CN1C1=C(C(=O)C(N)=C(C)C1=O)[C@@H]2COC(N)=O` are 35.1% and 22%.
In the case of `Cc1ccc(C)c(S(=O)(=O)N2CCCCC2CCNC(=O)C(=O)NCc2ccncc2)c1` (stereo not given), the inhibition was 0.55% in experiment [1] and 7.08% in experiment [2].
The corresponding values for `CCn1c(Cc2ccccc2)nnc1SCC(=O)Nc1ccc(N2CCOCC2)c(Cl)c1` are -0.44% and -2.29%.
For `COc1ccc(NC(=O)c2oc3ccc(S(=O)(=O)N4CCC5(CC4)OCCO5)cc3c2C)cc1` the same measures were 5.45% and 8.97%.
For `CC(C)(CC(=O)O)CC(=O)Nc1cc(C(F)(F)F)cc(C(F)(F)F)c1` the same measures were 6.02% and -7.34%.
As for `COc1ccc(C(=O)NN(C)c2nc(C(F)(F)F)nc3ccccc23)cc1`, the inhibition in experiment [1] was 51.1% (active); in experiment [2] it was 35.3% (active).
For `CCN(CC)S(=O)(=O)c1cc(NC(=O)C(C)OC(=O)c2[nH]c(C)c(C(C)=O)c2C)ccc1C` (stereo not given) the same measures were 16% and 8.36%.
The corresponding values for `CCOC(=O)c1c(C)sc2c1N(C(=O)CCl)c1cc(Cl)ccc1S2` are -14.3% and 1.53%.
With `CC(C)(Sc1cc(C(C)(C)C)c(O)c(C(C)(C)C)c1)Sc1cc(C(C)(C)C)c(O)c(C(C)(C)C)c1`, the values for the inhibition in experiment [1] and in experiment [2] were 15.9% and -0.87%, respectively.
The corresponding values for `COc1ccc(C(Cl)=C(C=O)c2ccc(OC)c(OC)c2)cc1OC` are 22.3% and -10.7%.
For `O=C(Nc1sc2c(c1C(=O)O)CCCC2)c1ccc(F)cc1`, the figures for the inhibition in experiment [1] and in experiment [2] were 0.98% and 27.5%, respectively.
